# Screens from PubChem.
# Only some compounds are listed: those with a hit (about 4.1% of all), similar ones and a draw of the others.
# NALP3 yeast inh: NALP3 inflammasome inhibitors in reconstituted yeast, primary screen, luminescence, uHTS | inhibition, % at 10 µM | Yeast reconstituted NLRP3/ASC/caspase-1, beta-gal luminescence, 24 h | 330,000 tested, 0.39% active;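 active = inhibition of 50% or more; inactive = inhibition below 50%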;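 note: plate controls were induced DMSO wells for no effect and uninduced yeast grown without galactose for full effect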
# tim10-1 inh: growth inhibitors of tim10-1 mutant yeast, primary screen, luminescence, uHTS | S. cerevisiae tim10-1 ts strain growth, BacTiter-Glo, 24 h | 330,000 tested, 2.2% active | inhibition, % at 20 µM | AID 463190, 2010;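 active = inhibition of at least 40%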;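 note: mutant grown at 25 °C; 0% = DMSO wells with yeast and 100% = wells holding no yeast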
# NALP1 inh: NALP1 inflammasome inhibitors in reconstituted yeast, colorimetric, S. cerevisiae, triplicate retest; S. cerevisiae NALP1/ASC/caspase-1 growth, X-gal OD620, 72 h; inhibition, % at 10 µM; 280,000 tested, 0.61% active; in the data active = inhibition mostly above about 24%, no sharp cut-off; inactive = mostly below about 32%
# tim23-1 inh: growth inhibitors of tim23-1 mutant yeast, primary screen, luminescence, uHTS; S. cerevisiae tim23-1 growth, BacTiter-Glo luminescence, 24 h; inhibition, % at 20 µM; 330,000 tested, 1.3% active;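 active = growth inhibition of the mutant yeast at or above 50%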;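 note: temperature-sensitive mutant grown at 25 °C; plate controls were DMSO-treated mutant yeast for no effect and medium wells lacking yeast for full effect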
# PfHsp90 yeast 2: growth inhibition of PfHsp90-expressing yeast, primary screen, antimalarial PfHsp90 inhibitor project, S. cerevisiae, BacTiter-Glo luminescence, single point, set 2 | BacTiter-Glo ATP, 48 h; yeast lacking PDR1 and PDR3 efflux regulators | inhibition, % at 9.4 µM | 310,000 tested, 0.32% active;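 active = every replicate shows inhibition above about 80%, whatever the replicate mean, limit read from the data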;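 note: 0% = DMSO neutral controls and 100% = 20 µM radicicol positive controls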
# TIM10 inh: growth inhibitors of isogenic TIM10 control yeast, primary screen, counter-screen for tim10-1 yeast inhibitor project, luminescence, uHTS; S. cerevisiae TIM10 strain growth, BacTiter-Glo luminescence, 24 h; inhibition, % at 10 µM; 330,000 tested, 1.4% active;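 active = inhibition of 40% or more at the single tested concentration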;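 note: wild-type TIM10 isogenic control strain grown at permissive 25 °C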
# tim10-1 conf: growth inhibitors of tim10-1 mutant yeast, confirmation, single concentration, luminescence, S. cerevisiae. shares compounds with tim10-1 inh. S. cerevisiae tim10-1 ts strain growth, BacTiter-Glo, 24 h. inhibition, % at 20 µM. 7,400 tested, 56% active;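 active = inhibition of yeast growth at or above a set limit in either of two repeat tests at 20 µM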;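 note: tim10-1 mutant grown at permissive 25 °C to find synthetic lethal compounds; 0% = DMSO yeast wells and 100% = medium wells without yeast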
# TIM10 conf: growth inhibitors of wild-type TIM10 yeast, confirmation, counter-screen for tim10-1 synthetic lethality project, single concentration, luminescence, S. cerevisiae; shares compounds with TIM10 inh; S. cerevisiae tim10 strain growth, BacTiter-Glo luminescence, 24 h; inhibition, % at 10 µM; 4,600 tested, 63% active; AID 463215, 2010;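 active = inhibition of yeast growth at or above a set limit in either of two replicates at 10 µM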;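 note: this counterscreen used the strain with wild-type TIM10; 0% = yeast with DMSO and 100% = medium wells lacking yeast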
# tim23-1 confirm: tim23-1 mutant yeast growth inhibitors, confirmation, luminescence, single concentration | shares compounds with tim23-1 inh | 4,400 tested, 83% active | S. cerevisiae tim23-1 growth, BacTiter-Glo luminescence, 24 h | AID 463218, 2010 | inhibition, % at 20 µM;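 active = inhibition above about 39% in either of two replicate wells at 20 µM, limit read from the data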;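 note: temperature-sensitive tim23-1 mutant grown at 25 °C; 0% = DMSO wells with yeast and 100% = medium wells without yeast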
# An asterisk follows results filed as active; . = not tested or not shown.
SMILES,NALP3 yeast inh,tim10-1 inh,NALP1 inh,tim23-1 inh,PfHsp90 yeast 2,TIM10 inh,tim10-1 conf,TIM10 conf,tim23-1 confirm
C=CCN(CC=C)c1nc2ccccc2nc1C(C#N)C(=O)OCCOC (stereo not given),33.4,66.6*,5.8,58.7*,-9.0,40.6*,71.8*,55.1*,66.0*
CCCn1c(N)c(N(CCOC)C(=O)CSCC(=O)Nc2ccc(OC)cc2)c(=O)[nH]c1=O,-7.5,-23.1,.,-9.5,.,-6.1,.,.,.
COC(=O)c1cc(-c2ccc(NC(C)=O)cc2)nc2ccccc12,23.4,50.2*,-3.3,53.2*,-8.2,36.1,38.5*,.,57.4*
CCCN1C(=O)/C(=C2\SC(N3CCCCC3)=NC2=O)c2ccccc21,22.2,41.9*,35.5,50.3*,8.9,29.9,31.8*,.,47.8*
COc1cc(NC(=O)c2cc(-c3ccccc3)on2)cc(OC)c1OC,22.3,3.2,19.0,31.8,-3.1,20.1,.,.,.
CCOC(=O)N/N=C\c1ccc([N+](=O)[O-])s1,20.5,53.4*,3.8,87.5*,17.2,32.4,38.3*,.,66.2*
O=C(O/N=C1/CCCc2occc21)c1ccccc1,2.8,34.3,4.8,41.5,9.3,2.6,.,.,.
COC(=O)c1ccccc1NC(=S)NC(=O)c1ccccc1C,4.7,71.0*,17.9,59.2*,.,69.5*,65.2*,69.2*,-23.8
Cc1ccc(S(=O)(=O)Nc2ccc(S(=O)(=O)Nc3nccs3)cc2)c([N+](=O)[O-])c1,14.4,53.8*,14.2,50.2*,-23.5,52.0*,55.2*,46.6*,52.2*
CCCCOc1ccc(CONS(=O)(=O)c2ccc(NC(C)=O)cc2)cc1Cl,31.3,55.3*,11.9,13.6,1.1,62.4*,47.0*,48.1*,.
CC(C)Cc1ccc(-c2cc(=O)[nH][nH]2)cc1,1.7,59.0*,21.1,53.4*,0.2,6.9,28.0,.,43.9*
CCN(Cc1ccccc1)C(c1ccccn1)c1nnnn1C1CCCCC1 (stereo not given),8.7,41.9*,10.9,62.0*,16.1,60.5*,51.1*,62.0*,64.6*
O=C(c1ccc(OC2CCN(CCCc3ccccc3)CC2)cc1)N1CCCC1,18.1,7.6,18.7,2.7,-15.6,-1.3,.,.,.
CCNC(=S)N/N=C/c1ccc(-c2ccccc2)o1,14.3,43.7*,9.9,53.2*,-10.4,28.3,33.2*,.,35.7
Cn1c(CO)cnc1S(=O)(=O)Cc1c(Cl)cccc1Cl,9.6,2.7,-3.8,1.5,7.6,-18.5,.,.,.
O=C(Nc1nc2c(ccc3ccccc32)s1)c1ccco1,-2.5,51.0*,0.0,57.0*,-10.7,66.2*,52.0*,61.5*,75.3*
Fc1nc(F)c(F)c(NCCCNc2c(F)c(F)nc(F)c2F)c1F,25.2,53.8*,1.6,65.5*,-4.5,55.1*,76.3*,45.0*,81.1*
CC(C)CNC(=O)c1ccc2c(c1)C(=O)N(Cc1ccco1)C2=O,10.1,3.3,13.2,7.3,-10.8,-4.7,.,.,.
CC(C)(C)OC(=O)N/N=C\c1ccc([N+](=O)[O-])s1,25.2,75.5*,-13.6,78.0*,17.2,58.1*,49.5*,70.7*,63.9*
O=C(CSc1c[nH]c2ccccc12)N1CCCc2ccccc21,31.2,24.6,29.2,30.8,-9.6,7.3,.,.,.
